In the supplement of paper PMC6555819 one finds PBM binding z-score data, which are given here for 40 sequences.

The first assay relates to FXR:RXRa (NR concentration 270 nM, RXRa partner concentration 90 nM). As to the kind of experiment: PBM binding z-score (relative to random genomic background probes); higher = stronger binding; sequences stand for … in GC…GCGATTGACAGCGTAGAATGAAGG
Put shortly: (§1)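 The probes on custom Agilent 4×180K protein-binding microarrays were double-stranded, with 34-nt variable regions bearing direct-repeat seeds, single-nucleotide variants, half-site ablations and random human genomic background sequences. Incubation lasted 1 h with ligand-free nuclear receptor dimers in PBS pH 7.4, 2% milk, 0.02% Triton X-100, 1 mM DTT, 0.2 mg/mL BSA and 0.4 mg/ml salmon testes DNA. Antibodies against each partner (one per run) detected bound dimers, and fluorescence scans were regression-normalized. Binding z-scores take the random background probes as reference.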
The sequence GCTAGTTGTTCAGTAAAAGGTCACACACCGGTCG yielded a PBM binding z-score of 3.26.

CCTAGCAGGCCAATCTGGGTCCCTCAAGGCTTGA: the PBM binding z-score is -0.114.

For the sequence CTTACTGGGCCACGAAAGGTCATTGATTCAGTGA, the PBM binding z-score is 5.51.

Regarding AGAACGAGGGCAAAGAGTTGATAGCACGGGTGGC, the PBM binding z-score amounted to 0.422.

On to GCTAGCAGGCCATTTGGGTCAATCAATGACGGGC, for which the PBM binding z-score is 0.192.

Take GCTATTAGTTGAAGGGGCAACCGAATGATTCTCG: the PBM binding z-score was -0.0427.

AGTCAAAGTTCAGGACGAGGTAACGAAAAGCACG returned a PBM binding z-score of 4.17.

Regarding CTCGAAAGGTCGTGCTCAGGCGAGTATACCAAAC, the PBM binding z-score amounted to 5.

AGAAGGAGGTTACCAAAGATCAGGGAAACGCTTG showed a PBM binding z-score of 0.978.

Sequence TTTCAAAGTTCAAAGGTAACGTAAGTATCCACAC gave a PBM binding z-score of 7.1.

CGTCCAAGGTCAGAGAGGTCAGTGAGTGCCGAGT yielded a PBM binding z-score of 6.29.

CAAACTAGGTCAAGAGGTCAAGGTCCGCTTCCCG showed a PBM binding z-score of 6.64.

The sequence CGTCAAAGTTCAACTAAGCTAACGTAAAGCACGC registered a PBM binding z-score of 6.6.

In the case of GAGACTGGGGCATCAGCAGGTTACCATAACTTAA, the PBM binding z-score came out at 0.0727.

As for TCTAGTTAGTCACGGAGGTCACACACGACGGGTA, the PBM binding z-score was determined as 3.07.

In the case of CGTCCAAGGCCAGCAGGTCAGTGAAAGCGACGTG, the PBM binding z-score was found to be 0.378.

In the case of CCAGACCGGTGAGAAGGTAACTCAGCCTCGATTA, the PBM binding z-score was -0.29.

In the case of CCGACTGGGACAAGGTTACCATAACGCACAGCCA, the PBM binding z-score was 0.29.

For the next assay, the system named is LXRa:RXRa (NR concentration 270 nM, RXRa partner concentration 90 nM). The description is as above. Put shortly: as §1
On to ATATGTAGGTTAAGGGTCAGTCAGGTTGGTTCGC, for which the PBM binding z-score worked out at 3.26.

For TTACCAAGGTGAAAGGGCGTTGATGCACGCCTTG, the PBM binding z-score turned out to be 0.702.

The sequence CGTCAAAGTTCGACTAAGGTAACGTAAAGCACGC came in with a PBM binding z-score of 1.33.

Sequence CAAACTAGGGCAAGGTCAAAGTCGGTTTGTGCCA showed a PBM binding z-score of 4.46.

The sequence ACTATTAGTTGACTTACGGCAACCGATACGACGC registered a PBM binding z-score of 0.066.

As for CCGACTGGGGCATAAGGTTACTATAAGCCAGCCC, the PBM binding z-score turned out to be 3.57.

In turn, GCAGACAGGTGAAACGCAGGGAACTCAGGGTGGC displayed a PBM binding z-score of -0.181.

TAGCCTACGTCATGCGGGCCAGTATAGTGTCGGC yielded a PBM binding z-score of -0.942.

Take CCTACTGGGCCACGGTCATTGATCAGTCAAAGCA: the PBM binding z-score was -0.19.

In turn, CGAACTAGGTCAAGGACAGTGATTCTCCGCACGC registered a PBM binding z-score of 2.21.

On to CCAGACAGGTGAAAGATAACTCAGTCTGGTACGC, for which the PBM binding z-score stood at 0.0578.

As to TATACAGGGTCAAAGGCCAGGGTACGAATGTCGA, the PBM binding z-score is 6.23.

Regarding CCTAGTTGGTCAAGGTCACAAACGCTATAGGTAC, the PBM binding z-score stood at 3.32.

For the sequence CGTCCAAGGTCAGAGAGGTCAGGGAATGCCGAGT, the PBM binding z-score turned out to be 5.17.

In the case of GCCTACGGGTCAAAGGTTATAGCATGAATAGAAT, the PBM binding z-score came to 5.56.

GGCACGAGGGCAAAGTTGATAGCATCTGTCGACG gave a PBM binding z-score of 1.01.

On to GCAGACAGGTGAAACGCAGGTAAATCAGGGTGGC, for which the PBM binding z-score is -0.128.

In the case of TCTAGTTGGTCACGGAGGTGACACACGACGGGTA, the PBM binding z-score was 0.805.

CAAGACAGGTGAGAAGGTAACTCAGCCTCGATTA registered a PBM binding z-score of 0.452.

In turn, TCGAGTAGGTTAGTCGGGGCATTAAGCCAACATA returned a PBM binding z-score of -0.0214.

Take CTACCAAGGTGAAAAAGGTCGTTGATTACTATTC: the PBM binding z-score is 1.45.

For the sequence ACTAGCAGGCCAAGTTTGGGTCAGTCAAACAAAG, the PBM binding z-score was -0.244.

As for GCTAGTTGTTCAGTAAAAGGTCACACACCGGTCG, the PBM binding z-score was determined as 4.29.

The sequence CCTAGCAGGCCAATCTGGGTCCCTCAAGGCTTGA yielded a PBM binding z-score of -0.609.

Take CTTACTGGGCCACGAAAGGTCATTGATTCAGTGA: the PBM binding z-score was 6.24.

AGAACGAGGGCAAAGAGTTGATAGCACGGGTGGC came in with a PBM binding z-score of 0.331.

GCTAGCAGGCCATTTGGGTCAATCAATGACGGGC showed a PBM binding z-score of 0.264.

The sequence GCTATTAGTTGAAGGGGCAACCGAATGATTCTCG had a PBM binding z-score of -0.304.

On to AGTCAAAGTTCAGGACGAGGTAACGAAAAGCACG, for which the PBM binding z-score turned out to be 3.54.

CTCGAAAGGTCGTGCTCAGGCGAGTATACCAAAC showed a PBM binding z-score of 3.56.

AGAAGGAGGTTACCAAAGATCAGGGAAACGCTTG had a PBM binding z-score of 5.85.

TTTCAAAGTTCAAAGGTAACGTAAGTATCCACAC: the PBM binding z-score came out at 6.88.

Turning to CGTCCAAGGTCAGAGAGGTCAGTGAGTGCCGAGT, the PBM binding z-score stood at 5.06.

The sequence CAAACTAGGTCAAGAGGTCAAGGTCCGCTTCCCG yielded a PBM binding z-score of 6.02.

In turn, CGTCAAAGTTCAACTAAGCTAACGTAAAGCACGC gave a PBM binding z-score of 6.23.

Take GAGACTGGGGCATCAGCAGGTTACCATAACTTAA: the PBM binding z-score turned out to be 0.0866.

TCTAGTTAGTCACGGAGGTCACACACGACGGGTA showed a PBM binding z-score of 3.04.

In turn, CGTCCAAGGCCAGCAGGTCAGTGAAAGCGACGTG registered a PBM binding z-score of 0.0811.

In turn, CCAGACCGGTGAGAAGGTAACTCAGCCTCGATTA returned a PBM binding z-score of 0.0278.

Regarding CCGACTGGGACAAGGTTACCATAACGCACAGCCA, the PBM binding z-score was determined as 0.604.

Another assay deals with LXRa homodimer (NR concentration 270 nM). The assay is described as above. In short, it runs like this:
as §1
Consider ATATGTAGGTTAAGGGTCAGTCAGGTTGGTTCGC, for which the PBM binding z-score is 1.44.

In turn, TTACCAAGGTGAAAGGGCGTTGATGCACGCCTTG showed a PBM binding z-score of -0.488.

CGTCAAAGTTCGACTAAGGTAACGTAAAGCACGC: the PBM binding z-score came out at 0.0441.

Consider CAAACTAGGGCAAGGTCAAAGTCGGTTTGTGCCA, for which the PBM binding z-score is 2.44.

For the sequence ACTATTAGTTGACTTACGGCAACCGATACGACGC, the PBM binding z-score amounted to 0.174.

CCGACTGGGGCATAAGGTTACTATAAGCCAGCCC registered a PBM binding z-score of 0.0863.

GCAGACAGGTGAAACGCAGGGAACTCAGGGTGGC had a PBM binding z-score of -0.294.

TAGCCTACGTCATGCGGGCCAGTATAGTGTCGGC returned a PBM binding z-score of -0.548.

Consider CCTACTGGGCCACGGTCATTGATCAGTCAAAGCA, for which the PBM binding z-score was found to be 0.043.

In turn, CGAACTAGGTCAAGGACAGTGATTCTCCGCACGC yielded a PBM binding z-score of 0.289.

CCAGACAGGTGAAAGATAACTCAGTCTGGTACGC showed a PBM binding z-score of -0.199.

With TATACAGGGTCAAAGGCCAGGGTACGAATGTCGA, the PBM binding z-score amounted to 2.51.

As for CCTAGTTGGTCAAGGTCACAAACGCTATAGGTAC, the PBM binding z-score stood at 1.64.

In the case of CGTCCAAGGTCAGAGAGGTCAGGGAATGCCGAGT, the PBM binding z-score stood at 3.24.

Sequence GCCTACGGGTCAAAGGTTATAGCATGAATAGAAT showed a PBM binding z-score of 0.447.

In the case of GGCACGAGGGCAAAGTTGATAGCATCTGTCGACG, the PBM binding z-score was -0.378.

Consider GCAGACAGGTGAAACGCAGGTAAATCAGGGTGGC, for which the PBM binding z-score was -0.519.

TCTAGTTGGTCACGGAGGTGACACACGACGGGTA: the PBM binding z-score is -0.0469.

For the sequence CAAGACAGGTGAGAAGGTAACTCAGCCTCGATTA, the PBM binding z-score was -0.0734.

The sequence TCGAGTAGGTTAGTCGGGGCATTAAGCCAACATA had a PBM binding z-score of -0.347.

With CTACCAAGGTGAAAAAGGTCGTTGATTACTATTC, the PBM binding z-score stood at 0.405.

ACTAGCAGGCCAAGTTTGGGTCAGTCAAACAAAG showed a PBM binding z-score of -0.318.

Take GCTAGTTGTTCAGTAAAAGGTCACACACCGGTCG: the PBM binding z-score turned out to be 4.24.

Regarding CCTAGCAGGCCAATCTGGGTCCCTCAAGGCTTGA, the PBM binding z-score is -0.704.

Regarding CTTACTGGGCCACGAAAGGTCATTGATTCAGTGA, the PBM binding z-score was 4.47.

In the case of AGAACGAGGGCAAAGAGTTGATAGCACGGGTGGC, the PBM binding z-score was -0.368.

With GCTAGCAGGCCATTTGGGTCAATCAATGACGGGC, the PBM binding z-score was -0.476.

Turning to GCTATTAGTTGAAGGGGCAACCGAATGATTCTCG, the PBM binding z-score is -0.118.

With AGTCAAAGTTCAGGACGAGGTAACGAAAAGCACG, the PBM binding z-score came out at 0.921.

CTCGAAAGGTCGTGCTCAGGCGAGTATACCAAAC: the PBM binding z-score was -0.183.

With AGAAGGAGGTTACCAAAGATCAGGGAAACGCTTG, the PBM binding z-score came to 0.0257.

For the sequence TTTCAAAGTTCAAAGGTAACGTAAGTATCCACAC, the PBM binding z-score stood at 6.41.

As to CGTCCAAGGTCAGAGAGGTCAGTGAGTGCCGAGT, the PBM binding z-score was found to be 3.37.

For CAAACTAGGTCAAGAGGTCAAGGTCCGCTTCCCG, the PBM binding z-score turned out to be 4.56.

CGTCAAAGTTCAACTAAGCTAACGTAAAGCACGC: the PBM binding z-score is 4.14.

GAGACTGGGGCATCAGCAGGTTACCATAACTTAA displayed a PBM binding z-score of -0.0013.

Consider TCTAGTTAGTCACGGAGGTCACACACGACGGGTA, for which the PBM binding z-score is 2.41.

CGTCCAAGGCCAGCAGGTCAGTGAAAGCGACGTG: the PBM binding z-score is -0.472.

For the sequence CCAGACCGGTGAGAAGGTAACTCAGCCTCGATTA, the PBM binding z-score was found to be 0.205.

CCGACTGGGACAAGGTTACCATAACGCACAGCCA showed a PBM binding z-score of -0.141.
